Whole data set: some 18,000 sequences, median “log2 normalized intensity” near 0.36, cut for the highest 2% near 7.3. This is one part of a sample in which the highest values are shown more often than they occur.

The test deals with T1, HNF4alpha8 (COS-7 nuclear extract) (Homo sapiens, UniProt P41235-5 1-452).
T1 sequence: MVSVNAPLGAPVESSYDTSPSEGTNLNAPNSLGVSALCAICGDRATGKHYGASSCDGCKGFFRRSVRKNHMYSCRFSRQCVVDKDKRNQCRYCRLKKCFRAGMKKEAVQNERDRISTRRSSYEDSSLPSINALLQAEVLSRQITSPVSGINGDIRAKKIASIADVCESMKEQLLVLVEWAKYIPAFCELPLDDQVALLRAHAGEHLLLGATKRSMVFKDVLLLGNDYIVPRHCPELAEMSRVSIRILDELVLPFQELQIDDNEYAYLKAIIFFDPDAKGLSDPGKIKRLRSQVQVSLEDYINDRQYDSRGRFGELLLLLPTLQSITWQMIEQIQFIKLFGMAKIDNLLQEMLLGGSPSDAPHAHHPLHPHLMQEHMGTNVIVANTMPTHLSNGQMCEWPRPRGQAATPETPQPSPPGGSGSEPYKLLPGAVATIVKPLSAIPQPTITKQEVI
The test can be described thus: protein-binding microarray; COS-7 nuclear extract on double-stranded Agilent 4x180k PBM; binding buffer, salt, pH and temperature not given in the material; high values mean tight binding. The conditions noted are these: chain copies: 2; label: 3' end of strand 1 on the slide; dsDNA, one strand shown. Summed up: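 Nuclear extracts of COS-7 cells transiently transfected with a human HNF4α isoform were applied to a custom Agilent SurePrint G3 4x180k array bearing ~44,000 double-stranded ~60-nt test sequences, each in quadruplicate. The bound protein was imaged on an Agilent G2565CA scanner at 2-µm resolution. Binding signal is the normalized, background-corrected gProcessedSignal from Agilent software.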
With “GCCTAAGCAGGGCTAGACTTTAACCCCCTTGCCTAGGGAGATTAGAGTATCGGTCGA”, the binding signal came out at 6.24 log2 normalized intensity.

Consider “CCCTCAGAGCTCAGATGAACTTTGCCTTAGGCCTAGGGAGATTAGAGTATCGGTCGA”, for which the binding signal was 6.28 log2 normalized intensity.

In the case of “TTCAGTCTTTGTCTTAGCCTGCTCTTTTCCGCCTAGGGAGATTAGAGTATCGGTCGA”, the binding signal worked out at 1.12 log2 normalized intensity.

Regarding “GAATTTTGGACAAGGTAACCCCCAACATTCGCCTAGGGAGATTAGAGTATCGGTCGA”, the binding signal amounted to 3.79 log2 normalized intensity.

As to “CATGAAGCTTCCCCTTTAACCAATATTAGCGCCTAGGGAGATTAGAGTATCGGTCGA”, the binding signal worked out at 0.107 log2 normalized intensity.

For the sequence “GACCTCTGCCCTTCCACCCACTTTATCTTCGCCTAGGGAGATTAGAGTATCGGTCGA”, the binding signal came out at 3.59 log2 normalized intensity.

On to “GAAGGAGCACCAATGACCTTTGACCCTTCTGCCTAGGGAGATTAGAGTATCGGTCGA”, for which the binding signal stood at 11.2 log2 normalized intensity.

Take “ACTTCTGTCTCCAGAAATCAACCTTTGATCGCCTAGGGAGATTAGAGTATCGGTCGA”: the binding signal is 8.8 log2 normalized intensity.

As for “TGCTGGAGATGAGGCTCAGACCTGACCTTTGCCTAGGGAGATTAGAGTATCGGTCGA”, the binding signal is 7.17 log2 normalized intensity.

For the sequence “CTGCCACATTTTTATCCTTTTTTGAAGGTTGCCTAGGGAGATTAGAGTATCGGTCGA”, the binding signal is 2 log2 normalized intensity.

Regarding “TGGCTGGGCCCTGACCTCAAGTGACCTTTGGCCTAGGGAGATTAGAGTATCGGTCGA”, the binding signal was determined as 7.77 log2 normalized intensity.

“GTGGAATTTGTGCTTATTTCCCATCAAGGAGCCTAGGGAGATTAGAGTATCGGTCGA”: the binding signal is 0.292 log2 normalized intensity.

“CTTTCATCTTTGCGGTGAGCATTTGTTTAGGCCTAGGGAGATTAGAGTATCGGTCGA”: the binding signal worked out at 0.99 log2 normalized intensity.

On to “ATCCACCCATCCAAAGGTCAGCAATCTCAAGCCTAGGGAGATTAGAGTATCGGTCGA”, for which the binding signal is 3.45 log2 normalized intensity.

In the case of “GGGCCATGACCTTTACCCCCATTTGGTAATGCCTAGGGAGATTAGAGTATCGGTCGA”, the binding signal worked out at 7.13 log2 normalized intensity.

As to “TTGTGAGTCCAAAGGTCAGCCGGGGAAGGTGCCTAGGGAGATTAGAGTATCGGTCGA”, the binding signal is 7.55 log2 normalized intensity.

With “TCACAGTGTGGGGCAAATCTGAGGTCAAAGGCCTAGGGAGATTAGAGTATCGGTCGA”, the binding signal was found to be 2.51 log2 normalized intensity.

Take “ACCTTTGCCTTCTTGACATCTCTCTCTGCAGCCTAGGGAGATTAGAGTATCGGTCGA”: the binding signal is -0.0607 log2 normalized intensity.

On to “TTAGGAGGATGACAAAGAGCAAGTGACCCTGCCTAGGGAGATTAGAGTATCGGTCGA”, for which the binding signal worked out at 4.46 log2 normalized intensity.

For “ATTCATTCCCTAAGATTCTGGTCAAAGGTCGCCTAGGGAGATTAGAGTATCGGTCGA”, the binding signal was 7.83 log2 normalized intensity.

For “TGCACTTTGCCCTCTCTTCAGCACCTTTTAGCCTAGGGAGATTAGAGTATCGGTCGA”, the binding signal is 5.26 log2 normalized intensity.

In the case of “ACAGGTGCTCTTTATCAGCACCAAGAACAAGCCTAGGGAGATTAGAGTATCGGTCGA”, the binding signal was -0.837 log2 normalized intensity.

Regarding “TGTCTCCAGAAATCAACCTTTGATCGTTTGGCCTAGGGAGATTAGAGTATCGGTCGA”, the binding signal worked out at 6.77 log2 normalized intensity.

For “CAATCCTGGAGAAGGAGCACCAATGACCTTGCCTAGGGAGATTAGAGTATCGGTCGA”, the binding signal came out at 4.02 log2 normalized intensity.

With “TCTTTGATTAGGAAAGGGAACTCCCTGACCGCCTAGGGAGATTAGAGTATCGGTCGA”, the binding signal stood at 0.445 log2 normalized intensity.

As for “CTTGACTTTGGACTTTCAAAAGTTAAGGTCGCCTAGGGAGATTAGAGTATCGGTCGA”, the binding signal worked out at 3.98 log2 normalized intensity.

Take “CTTTGGACTTGAATTATCCTTATGGTCTCTGCCTAGGGAGATTAGAGTATCGGTCGA”: the binding signal was 0.611 log2 normalized intensity.

Turning to “CCCAGGGACTTTGGCCTTACTTGGCCTGTTGCCTAGGGAGATTAGAGTATCGGTCGA”, the binding signal is 3.01 log2 normalized intensity.

For “GTGGCTACCTGTGCAGATATTTAACCTTTGGCCTAGGGAGATTAGAGTATCGGTCGA”, the binding signal worked out at 4.61 log2 normalized intensity.

Turning to “TGTGGGTAATTAATCTGATCGCCCTCCCCCGCCTAGGGAGATTAGAGTATCGGTCGA”, the binding signal came to 5.29 log2 normalized intensity.

“CTTTGGACTTTCAAAAGTTAAGGTCAAGACGCCTAGGGAGATTAGAGTATCGGTCGA”: the binding signal turned out to be 2.78 log2 normalized intensity.

On to “TTTTGAATGACAGTGTCAGGACCTTGCTCCGCCTAGGGAGATTAGAGTATCGGTCGA”, for which the binding signal turned out to be 2.73 log2 normalized intensity.

With “CACTTCCCGAGTGAGGCAATGCCTCGCCCTGCCTAGGGAGATTAGAGTATCGGTCGA”, the binding signal was -0.664 log2 normalized intensity.

With “CTACAGGGTATGAATTTAACCTTTGCTCTCGCCTAGGGAGATTAGAGTATCGGTCGA”, the binding signal turned out to be 7.57 log2 normalized intensity.

With “ATGCTATCTCCCAGTTCTTTTGACCTTTGCGCCTAGGGAGATTAGAGTATCGGTCGA”, the binding signal came out at 8.5 log2 normalized intensity.

“GTTCTATGGGATGACCTTTGAGCAATAGGAGCCTAGGGAGATTAGAGTATCGGTCGA”: the binding signal was determined as 6.05 log2 normalized intensity.

Take “GATCCACGGAGAATGTAGACCTTTACCACCGCCTAGGGAGATTAGAGTATCGGTCGA”: the binding signal is 2.35 log2 normalized intensity.

Take “CTCCAAACATCTTTGGTATGGACTGATATTGCCTAGGGAGATTAGAGTATCGGTCGA”: the binding signal is 1.85 log2 normalized intensity.

As for “GAGGCTCAGACCTGACCTTTGGATTCCCAGGCCTAGGGAGATTAGAGTATCGGTCGA”, the binding signal was determined as 7.11 log2 normalized intensity.

“TTGCCTAACTGCTGCATGTCATGACCTTCAGCCTAGGGAGATTAGAGTATCGGTCGA”: the binding signal stood at 3.69 log2 normalized intensity.

For “ATGCTTCAAATATTTGGATAATGTGCCCTTGCCTAGGGAGATTAGAGTATCGGTCGA”, the binding signal came out at 3.92 log2 normalized intensity.

Consider “TTTGCCAAAGCATAGCAAGAGTGACCTTTGGCCTAGGGAGATTAGAGTATCGGTCGA”, for which the binding signal stood at 7.18 log2 normalized intensity.

The values above are taken from publication PMC10726135, “HNF4α isoforms regulate the circadian balance between carbohydrate and lipid metabolism in the liver”.
